A short description of test [1]: compound effects on lung adenocarcinoma cell viability – A549, calcein-AM fluorescence, 48 h, basal, profiling panel (AID 1162). Conditions: higher = more signal.
A short description of test [2]: compound effects on differentiated 3T3-L1 adipocyte viability – cell-based, 3T3-L1 adipocytes, calcein-AM fluorescence, 48 h, basal, profiling panel (AID 1163). The following applies: 3T3-L1 adipocytes viability, higher = more signal.
Test [3] is described as follows: compound effects on hepatocellular carcinoma cell viability – HepG2, calcein-AM fluorescence, 48 h, basal, profiling panel (AID 1164). Conditions: higher = more signal.
Test [4] in a line: compound effects on multiple myeloma cell viability – MM1S, calcein-AM fluorescence, 48 h, basal, profiling panel (AID 1165). Conditions: higher = more signal.
Test [5] in a line: calcein-AM signal in unstimulated myeloma cells – cell-based, calcein-AM fluorescence, 48 h, PK04 Diversity Set, profiling panel (AID 1166).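 Further: cells grown under basal conditions without added stimulus.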 Conditions: RPMI8226 myeloma viability, higher = more signal.
The nature of test [6]: JC-1 mitochondrial signal, unstimulated HepG2 cells – cell-based, JC-1 fluorescence, 24 h, 100 nL compound, profiling panel (AID 1167). Conditions: HepG2 mitochondrial potential, higher = more signal.
Test [7] can be described thus: JC-1 mitochondrial signal, unstimulated adipocytes – cell-based, JC-1 fluorescence, 3T3-L1 adipocytes, 24 h, 100 nL compound, profiling panel (AID 1168). Conditions: JC-1 mitochondrial fluorescence, higher = more signal, called active from +8 up or from −8 down.
Test [8] can be described thus: JC-1 mitochondrial signal, unstimulated myeloma cells – cell-based, JC-1 fluorescence, RPMI8226, 24 h, 100 nL compound, profiling panel (AID 1169). The following applies: JC-1 mitochondrial potential fluorescence, higher = more signal.
Test [9] in a line: JC-1 mitochondrial signal, unstimulated MM1S myeloma – cell-based, JC-1 fluorescence, 24 h, 100 nL compound, profiling panel (AID 1170). Conditions: MM1S mitochondrial potential, higher = more signal.
Test [10] can be described thus: resazurin metabolic signal in A549 cells – cell-based, resazurin fluorescence, 24 h, PK04 Diversity Set, profiling panel (AID 1171). The following applies: A549 viability, higher = more signal, called active from +8 up or from −8 down. Background: The colour change of resazurin is a common sign of viable cells or microbes.

Each structure is given as a SMILES string. The source made the active and inactive calls.
Further: test concentration not given here.

In the case of `CCCC[C@H]1C[C@@H]1[C@@H]1N(P(=O)(c2ccccc2)c2ccccc2)[C@](CO)(c2ccccc2)CC12CC2`, the z-score in test [1] is -2.02; in test [2], -0.0661; in [3], -1.96; in test [4], -3.23; in test [5], -4.69; in test [6], -2.28. Further, the z-score in test [7] was -0.732 (inactive); in test [8] it was -0.868; in test [9], -2.86; in [10] it was 0.936 (inactive).

Turning to `CCCNC(=O)[C@@]1(c2ccc([N+](=O)[O-])cc2)CC(=O)N(CC23CC4CC(CC(C4)C2)C3)[C@@H]1c1ccc(CO)cc1I`, the z-score in test [1] was -1.29; in [2], -0.738; in test [3], -4.9; in test [4], -3.81; in [5], -4.32; in test [6] it was 0.243. Further, the z-score in test [7] was -0.0911 (inactive); in test [8] it was -0.872; in test [9], -2.18; in [10] it was -3.39 (inactive).

With `O=C1O[C@H](c2ccccc2)[C@H](c2ccccc2)N2[C@H]1[C@@H](C(=O)NC[C@H](O)c1ccccc1)[C@]1(C(=O)Nc3ccc(C#CC4=CCCCC4)cc31)[C@H]2c1ccc(O)cc1`, the z-score is -1.06 in test [1]; 1.72 in test [2]; -1.25 in [3]; -3.18 in test [4]; -3.47 in [5]; -2.78 in test [6]. The z-score was -0.683 (inactive) in [7], -0.87 in test [8], -0.544 in test [9] and 0.237 (inactive) in [10].

In the case of `C[C@]1(C(=O)NCC(F)(F)F)c2ccccc2C(=O)N(Cc2cc(F)cc(C(F)(F)F)c2)[C@H]1c1ccc(CO)cc1`, the z-score in test [1] was -0.493; in test [2], 1.63; in test [3], -0.357; in [4], -0.74; in test [5], -0.308; in [6], 0.951. Moreover, the z-score in test [7] is -0.449 (inactive); in test [8] it was -0.494; in [9], 0.206; in [10], -0.557 (inactive).

Take `CC(C)(C)OC(=O)CC[C@]1(C(=O)NCC(O)CO)N=C(c2ccc(OCCCO)cc2)O[C@H]1c1ccccc1CN=[N+]=[N-]` (stereo not given in full): the z-score in test [1] is -1.22; in [2], 0.351; in [3] it was -0.504; in [4] it was -1.1; in test [5] it was -1.44; in test [6] it was -1.02. Moreover, the z-score in test [7] was -0.484 (inactive); in test [8] it was 0.574; in [9], 0.649; in test [10], -0.323 (inactive).

As to `COCCCNC(=O)[C@@]1(Cc2ccccc2I)c2ccccc2C(=O)N(Cc2ccccc2)[C@H]1c1ccc(CO)cc1`, the z-score is 0.954 in test [1]; 0.387 in [2]; 0.828 in test [3]; -0.657 in test [4]; -1.25 in [5]; 1.71 in [6]. Further, the z-score in test [7] was -0.432 (inactive); in [8], -0.136; in test [9] it was 0.651; in test [10], 1.67 (inactive).

Regarding `COC(=O)[C@@]1(Cc2ccccc2)[C@H]2c3cc(C(=O)N(C)C)n(Cc4cc(F)c(F)c(F)c4)c3C[C@H]2CN1C(=O)c1ccccc1`, the z-score in test [1] is -0.749; in [2], 0.135; in test [3], 0.545; in test [4], -2.11; in [5], -4.67; in test [6] it was 0.891. Further, the z-score in test [7] was -1.35 (inactive); in [8], -0.368; in [9], -0.951; in [10] it was -0.0085 (inactive).

With `NC(=O)NCC#Cc1ccc2c(c1)[C@]1(C(=O)N2)[C@H](c2ccccc2OCCO)N2[C@H](c3ccccc3)[C@H](c3ccccc3)OC(=O)[C@H]2[C@@H]1C(=O)N1CCCCCCC1`, the z-score was -0.169 in test [1]; 0.73 in [2]; 0.231 in test [3]; -0.0358 in test [4]; 0.236 in [5]; -0.978 in test [6]. Further, the z-score in test [7] is 0.303 (inactive); in test [8], -0.498; in [9], 0.143; in test [10], 0.414 (inactive).

Turning to `C=CCNC(=O)[C@H]1[C@@H]2C(=O)O[C@@H](c3ccccc3)[C@@H](c3ccccc3)N2[C@@H](c2ccc(OCCO)cc2)[C@]12C(=O)N(C(=O)OCCOC)c1ccc(C#CC3(O)CCCCCC3)cc12`, the z-score in [1] is 1.13; in test [2], 1.61; in [3] it was 0.388; in test [4], -0.963; in test [5], -2.4; in [6] it was -0.898. Further, the z-score in test [7] is 1.71 (inactive); in test [8] it was -0.774; in test [9], -0.988; in test [10], 0.454 (inactive).

Consider `COc1ccc([Si](C)(C)[C@H]2[C@H](CCO)O[C@@]3(C(=O)N(Cc4ccccc4)c4ccc(N5C(=O)COc6ccccc65)cc43)[C@@H]2C)cc1`, for which the z-score in [1] is -0.831; in test [2], 0.281; in test [3], -3.01; in [4], -3; in test [5] it was -3.25; in [6] it was -0.111. Also, the z-score in [7] was 1.46 (inactive); in test [8] it was -0.855; in test [9] it was -1.47; in [10], -1.74 (inactive).

Consider `CCCC[C@H]1OB(O)C[C@H]2C1=C(COc1ccccc1)C[C@H]1C(=O)N(Cc3ccccc3)C(=O)[C@H]12`, for which the z-score in [1] was 0.358; in test [2] it was 0.488; in [3], -0.429; in test [4] it was -1.09; in [5], -1.08; in test [6], 0.989. For the same compound, the z-score was 0.241 (inactive) in [7], -0.163 in test [8], -0.446 in test [9] and 0.574 (inactive) in test [10].

For `CCCCCCC#C[Si](O[C@H](c1ccccc1)c1cn([C@H](C)c2ccccc2)nn1)(C(C)C)C(C)C`, the z-score in test [1] was -0.577; in [2], -1.2; in test [3] it was 0.0417; in test [4], 0.227; in test [5], 0.0204; in test [6], 3.36. Besides, the z-score in test [7] was -0.0744 (inactive); in test [8] it was -0.846; in test [9], -1.19; in test [10] it was 2.74 (inactive).

`CN(C)CCCN1C(=O)[C@@]2(c3ccc([N+](=O)[O-])cc3)CC(=O)N(C3CCCCC3)[C@@H]2c2ccc(CO)cc21`: the z-score in [1] was -0.397; in test [2] it was 0.962; in test [3] it was -0.816; in test [4], -0.0337; in test [5], 0.505; in test [6], 0.446. Besides, the z-score is -0.274 (inactive) in test [7], 0.764 in test [8], -0.725 in test [9] and 0.572 (inactive) in [10].

Take `C=CC[C@@]1(C(=O)OC)N=C(c2ccc(OCCCO)cc2)O[C@@H]1c1ccccc1CN=[N+]=[N-]`: the z-score was -0.817 in test [1]; 0.358 in [2]; -1.13 in test [3]; -2.7 in [4]; -3.17 in test [5]; 0.195 in test [6]. The z-score in test [7] is 1.31 (inactive); in [8] it was -0.969; in [9], -0.949; in test [10], -1.19 (inactive).

In the case of `CC(C)[C@H]1COC(=O)N1C(=O)[C@H]1[C@@H](c2ccccc2)N(c2ccccc2)O[C@@H]1C`, the z-score in test [1] was 0.198; in test [2] it was 0.343; in [3], 0.612; in test [4] it was -0.357; in test [5], 0.133; in [6] it was 0.941. Also, the z-score is 0.997 (inactive) in [7], -0.361 in [8], -1.46 in test [9] and 1.72 (inactive) in test [10].
